Bioassay records: PubChem BioAssay, several laboratories
Sampled rows, rich in hits. Any-hit rate of the full collection: about 2%.
SKKanGAS inh: inhibitors of SKKanGAS S. pyogenes growth in kanamycin (SK-promoter or general growth effect) | BacTiter-Glo, 6 h | inhibition, % at 7.5 µM | actives 1.3% (n = 300,000);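 active = mean replicate score, as percent of positive control median, at least 50; inconclusive = mean below 50 but one replicate at or above 50; inactive = mean and every replicate below 50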;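 also: strain carries kanamycin resistance gene driven by streptokinase promoter and grows in 40 µg/ml kanamycin; loss of luminescence reflects streptokinase promoter inhibition or plain growth inhibition; 0% = median of DMSO wells and 100% = positive control at its reference dose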
Calb FLC: C. albicans growth modulation with fluconazole | C. albicans CaCi-2 (fluconazole-resistant clinical isolate) + fluconazole, Alamar Blue growth, 48 h | growth inhibition, % (concentration not given with the values) | actives 0.57% (n = 300,000) | AID 1979;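 active = growth inhibition above about 58% in most replicates, limit read from the data, passing the limit was not always enough; inconclusive = exactly half the replicates above a set limit; inactive = most replicates below a set limit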;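 also: all wells also contain fluconazole at 8 µg/ml as a sub-toxic cotreatment; 0% = median of DMSO wells and 100% = median of geldanamycin control wells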
CR mimetic SO: lowers age-related superoxide in aged yeast cells | S. cerevisiae aged cells, superoxide DHE fluorescence; active compounds read low | superoxide response (% of plate mean), % at 10 µM | actives 0.18% (n = 330,000) | AID 2690;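 active = superoxide response under a set limit, about three screen SD below normal, cut at about 65% in these data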;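 also: yeast aged for seven days with compound at 30 °C before DHE staining; 100% = average MFI of all compound-treated wells on the plate with controls excluded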
PolyA inhibitor: inhibitors of polyadenylation in S. cerevisiae; actives 0.02% (n = 300,000); AID 1875; activity score, % at 12 µM; S. cerevisiae SKY197-pL101 polyadenylation reporter, beta-gal luminescence; efflux-impaired pdr1/pdr3 knockout yeast; score 100 = 6 SD above DMSO;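 active = lowest replicate activity score at least 50, where 100 means six control SD above control mean; inconclusive = lowest score under 50 but half or more replicates reach 50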;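 also: yeast exposed to compound for 9 h at 30 °C; higher score means more reporter readthrough which indicates perturbed polyadenylation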
Platelet DG rel: modulates dense granule release in human platelets. human platelet-rich plasma, SFLLRN dense granule ATP release, luminescence. inhibition, %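 (compounds screened at 7.5 µM in platelet-rich plasma)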. actives 0.22% (n = 300,000). AID 1663;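 active = mean replicate score, as percent of positive control, at or above 50; inconclusive = mean below 50 but at least one replicate at or above 50; inactive = mean and every replicate below 50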
* = called active by the depositor; i = inactive; ? = inconclusive; nt = not tested or not shown.

SMILES | SKKanGAS inh | Calb FLC | CR mimetic SO | PolyA inhibitor | Platelet DG rel
CCC(C)n1cnc2c(c1=O)c1nc3ccccc3nc1n2Cc1ccc(OC)cc1 (stereo unspecified) | 17 | 98* | 86 | -14 | 0
Cc1[nH]c(=O)[nH]c(=O)c1/C=N/NC(=O)CCNC(=O)OC(C)(C)C | -10 | 0 | 95 | 7 | 77*
COc1ccc(O)c(-c2cc(-c3ccccc3Cl)[nH]n2)c1 | 59* | -3 | 88 | -1 | 5
C/C(=N\NC(=O)c1nc2ccccn2c1C)c1cc2ccccc2o1 | 0 | -13 | 94 | 5 | -4
CCc1ccccc1NC(=O)CCS(=O)(=O)c1ccc(OC)cc1 | 0 | -8 | 92 | -13 | 6
CCOC(=O)C(=NCCCN1CCOCC1)NNc1cccc(C(F)(F)F)c1 | 4 | 129* | 83 | 17 | 10
O=c1nccc(N/N=C/c2ccccc2O)[nH]1 | 12 | 7 | 96 | 9 | 63*
C/C(=N\OCc1ccccc1C#N)c1cc2ccccc2o1 | 19 | -1 | 102 | -23 | 3
NNC(=O)c1ccc(OCC2CC(c3ccc(Cl)cc3)=NO2)cc1 (stereo unspecified) | 51* | -1 | 99 | -22 | -4
COc1cccc(CN2C(=O)C(C)N(C(=O)c3c(F)cccc3F)c3ccccc32)c1 (stereo unspecified) | 7 | 8 | 94 | -11 | -4
Cc1nnc(SCC2=C(C(=O)O)N3C(=O)C(NC(=O)Cn4cnnn4)C3SC2)s1 (stereo unspecified) | 106* | 5 | 100 | -6 | -5
CCCCNc1c(-c2ccc(-c3cccc(Cl)c3)cc2)nc2ccccn12 | 43 | 22 | 98 | -28 | 4
N#C/C(=N\Nc1ccc(S(=O)(=O)N2CCCCC2)cc1)C(N)=S | 16 | -12 | 99 | 0 | -16
c1ccc2sc(NN=C3CCCCCC3)nc2c1 | -65 | 106* | 147 | -14 | 12
CSc1cnc2c(N)nc(N(C)C)nc2n1 | -14 | 95* | 101 | -10 | -13
Cc1nc(-c2ccccc2)sc1C1(C)CC(c2cccc([N+](=O)[O-])c2)=NO1 (stereo unspecified) | 3 | 5 | 103 | 7 | 4
NC(=O)N=Nc1c2[nH]c3ccccc3nc-2c2ccccc12 | 72* | -9 | 94 | -104 | -3
Cc1cc(NC(=O)Nc2ccc(Cl)c(Cl)c2)no1 | -3 | -26 | 93 | 5 | 4
S=C(NCc1ccncc1)Nc1ccc(Cl)c(Cl)c1 | 5 | -2 | 83 | -22 | 9
CCCOc1ccc(CNC(=O)c2ccc3c(c2)N(CC)CCS3)cc1 | 6 | -16 | 80 | 15 | 96*
CCCOc1ccc(/C(O)=C2/C(=O)C(=O)N(c3ccccn3)C2c2ccc(OC)cc2)cc1C (stereo unspecified) | 50* | 19 | 70 | -22 | 6
O=S(=O)(c1ccc2ccccc2c1)N(CC1CO1)c1ccccc1 (stereo unspecified) | 3 | 29 | 82 | -13 | 6
Cc1nc2c(ncn2-c2ccccc2)c(=O)n1NC(=O)CN1CCN(C)CC1 | 4 | 0 | 95 | 7 | 2
Cc1nc(N2CCOCC2)nc2c1CCC2 | 6 | 59 | 114 | 6 | 2
CCC/C=C(\CCC)C(NS(=O)(=O)c1ccc(C(F)(F)F)cc1)c1ccccc1 (stereo unspecified) | 71* | 14 | 97 | -21 | -2
SMILES | SKKanGAS inh | Calb FLC | CR mimetic SO | PolyA inhibitor | Platelet DG rel
FC(F)(F)c1cccc(NC(=S)NNC(=S)Nc2cccc(C(F)(F)F)c2)c1 | 101* | -5 | 103 | -7 | 4
O=C(Nc1cccc2cccnc12)c1ccc(Br)cc1Br | 8 | 3 | 100 | 0 | 10
CCN(CC)c1ccc(/C=C/c2ccc3ccc(OC)cc3[n+]2CC)cc1 | 25 | 105* | 109 | -48 | 15
COc1cc(OC)c2ccc(=O)oc2c1C(CCN1CCN(c2ccccc2)CC1)c1ccc(N(C)C)cc1 (stereo unspecified) | 2 | -11 | 92 | 16 | 1
CC(=O)c1ccc(-n2cc(-c3ccc(C(C)(C)C)cc3)[n+]3c2SCCC3)cc1 | 6 | 101* | 118 | -8 | -3
CCOc1ccc2nc(NC(=O)CN3CCC(n4nnc5cc(F)ccc54)CC3)sc2c1 | 35 | 37 | 103 | -17 | -2
